High-throughput results from PubChem BioAssay.
HepG2 viability: qHTS for Inhibitors of TGF-b: Cytotox Counterscreen | HepG2 CAGA-GFP viability, ATP luminescence, 18 h | Potency, µM (doses to about 46.1 µM), actives largely listed as cytotoxic | hit rate 0.76% among 410,000
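HepG2 CAGA-GFP cells (1000/well, DMEM with 1% FBS) received compound, then TGF-beta at 500 pg/mL final, and were incubated 18 hours at 37 degrees C. Viability was read by CellTiter-Glo luminescence. Media-only wells were set as complete cell-killing and DMSO as no toxicity.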
KB-V1 cytotox: qHTS assay for MDR1-selective chemotherapeutics: Primary screen using the drug-selected MDR subline cells KB-V1 | KB-V1 MDR cells viability, CellTiter-Glo, 72 h | Potency, µM (doses to about 46.1 µM), most hits filed as cytotoxic | hit rate 3.4% among 400,000 | AID 1347076, 2019; also: nearly all actives have a fitted effect of over 60% in size
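KB-V1 MDR subline cells in DMEM (phenol-red free, 10% FBS) exposed to compounds in qHTS concentration series for 72 h at 37 degrees C. Viability read by CellTiter-Glo luminescence; concentration-effect curves fitted after normalization and correction.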
HT1080-NT tox: qHTS for induction of synthetic lethality in tumor cells producing 2HG: qHTS for the HT-1080-NT fibrosarcoma cell line. HT-1080-NT fibrosarcoma viability, CellTiter-Glo ATP luminescence, 48 h. Potency, µM (titrated, usually from 46.1 µM), usual class: cytotoxic. hit rate 1.6% among 360,000. AID 686970, 2013;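 also: NT is the 2HG producing partner of a matched IDH1 knockdown line; nearly all actives have a fitted effect of over 55% in size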
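HT-1080-NT; 750 cells/well; 5% FBS RPMI; 48 h compound, 37 degrees C; CellTiter-Glo luminescence; curve fitting and curve-class assignment.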
HT1080 IDH1KD tx: qHTS for induction of synthetic lethality in tumor cells producing 2HG: qHTS for the HT-1080-IDH1KD cell line; Potency, µM (titrated, usually from 46.1 µM), hits mostly cytotoxic; HT-1080 IDH1 knockdown viability, ATP luminescence, 48 h; hit rate 2% among 360,000
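% activity derives from luminescence (CellTiter-Glo), normalised to DMSO and no-cell wells. HT-1080-IDH1KD cells, 750/well, had 48 h compound exposure at 37 °C.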
TGFb inhibitor: qHTS for Inhibitors of TGF-b. hit rate 1.2% among 410,000. Potency, µM (doses to about 46.1 µM), actives largely listed as inhibitors. HepG2 CAGA-GFP TGF-b/SMAD3 reporter, GFP fluorescence, 18 h; TGF-beta stimulated, 500 pg/mL final; also: nearly all actives have a fitted effect of over 65% in size
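Smad-responsive CAGA-GFP expression was quantified in HEPG2 cells exposed to compounds and 500 pg/mL final TGF-beta for 18 h at 37 degrees C; unstimulated wells defined full inhibition.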
KB-3-1 cytotox: qHTS assay for MDR1-selective chemotherapeutics: Primary screen using the parental adenocarcinoma cell KB-3-1; KB-3-1 viability, CellTiter-Glo ATP luminescence, 72 h; Potency, µM (doses to about 46.1 µM), actives largely listed as cytotoxic; hit rate 1.4% among 400,000; AID 1347075, 2019; also: nearly all actives have a fitted effect of over 60% in size
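Viability of parental KB-3-1 cells, measured by CellTiter-Glo luminescence, followed a 72 h incubation at 37 °C with pinned compounds in phenol-red-free DMEM containing 10% FBS.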
Hits are given with their value; – = inactive; ? = inconclusive; · = no result shown; [ ] = another dose, or the depositor's remark. A selection: hits, their analogues and other compounds. The true share with any hit is near 6.6%. Calls follow the shape of the dose curve; as a rule, active = well fitted curve in the direction sought with a large enough effect; inconclusive = small, poorly fitted or top-dose-only effect, or another doubt; inactive = no such curve, though single readings can be large; an effect the other way counts as inactive or inconclusive.

SMILES | HepG2 viability | KB-V1 cytotox | HT1080-NT tox | HT1080 IDH1KD tx | TGFb inhibitor | KB-3-1 cytotox
O=C(Nc1ccn(Cc2ccccc2F)n1)c1ccc(COc2cc(Cl)ccc2Cl)o1 | – | 4.1µM | – | – | ? | –
NC(=O)NC(Cc1ccccc1)C(=O)NCC1(N2CCCCC2)CCCCC1 (centres undefined) | 3.55µM | – | – | – | – | –
COc1ccccc1/C=C/C(=O)Nc1ccc2c(c1)OCCO2 | – | 21µM | – | ? | – | 5.2µM
Cc1ccc(-n2nc(C)c3c(C)c(CCC(=O)Nc4ccc(CN5CCCC5)cc4)c(C)nc32)cc1 | – | – | – | 15µM | ? | –
Cc1ccccc1-n1nc(C(=O)c2cccs2)cc(-c2nc3ccccc3[nH]2)c1=N | – | 2.3µM | – | – | – | –
COc1ccc(NC(=O)N(C2CCCCC2)C2CCN(C(C)C)CC2)c(OC)c1 | – | 15µM | – | – | – | –
CC(C)c1cnc2c(c1SCC(=O)c1ccccc1)c(=O)n(C)c(=O)n2C | – | · | · | · | – | ·
CCCCN(C)c1nnc(NC(=O)Nc2cccc(C(C)=O)c2)s1 | – | – | · | · | – | ?
Cc1ccccc1CSCC(=O)c1c(N)n(CC(C)C)c(=O)n(C)c1=O | – | 18µM | – | –[9.24 µM] | – | ?
CCN1C(=O)[C@H]2[C@@H](c3ccc(C(F)(F)F)cc3)N[C@]3(CCCN(Cc4cccn4C)C3=O)[C@H]2C1=O | – | – | – | – | ? | –
CCOC(=O)Cn1cc(C#N)c2ccccc21 | – | – | – | – | ? | –
Cn1nc(-c2ccccc2F)c2cc(C(=O)N3CCN(c4ccc(F)cc4)CC3)sc21 | – | – | · | · | ? | ?
Cc1ccc(C)c(NC(=O)CSc2nnc3n2CCCCC3)c1 | – | – | – | – | – | –
O=C(CN1CCN(Cc2ccccc2)CC1)N1CCCc2c1c(=O)oc1ccc(O)cc21 | – | 14.6µM | ? | ? | – | ?
CCOc1cc(C(=O)Nc2ccc3oc(-c4ccc(F)cc4Cl)nc3c2)cc(OCC)c1OCC | – | – | · | · | – | –
COc1ccc(/C=N/Nc2cc(C)nc3ccc(Br)cc23)cc1 | 6.3µM | 16µM | 7.3µM | 21µM | 11µM | ?
CCOC(=O)c1c(NC(=O)CN2CCCc3ccccc32)sc(C(C)=O)c1C | – | 4.1µM | – | – | – | –
C/C=C(/C)C(=O)OC(C)(C)[C@@H]1Cc2c(ccc3ccc(=O)oc23)O1 | – | – | – | – | ? | –
CCOC(=O)C(Cc1nc(OCc2ccccc2)cc(OCc2ccccc2)n1)=NO | – | 13µM | – | – | ? | 21µM
Cc1cc([N+](=O)[O-])nn1Cc1ccc(C(=O)N/N=C/c2ccc(O)cc2O)cc1 | – | ? | ? | 2.1µM | ? | ?
Cc1nc(C(F)(F)F)c(C(=O)N/N=C(\N)c2ccccn2)s1 | – | ? | ? | 16µM | – | ?
COc1ccc(/C=N/Nc2nc(-c3ccc(Cl)cc3)cc(C(F)(F)F)n2)cc1OC | – | 7.3µM | – | – | ? | –
O=C(N/N=C/c1cn(CC(=O)N2CCOCC2)c2ccccc12)c1cccnc1 | – | – | – | – | – | –
CCN1CCN(Cc2ccc(NC(=O)c3cc(NC(=O)c4cc(C)on4)cc(OC)c3)cc2C(F)(F)F)CC1 | – | ? | ? | ? | ? | ?
O=C(c1sc2ccccc2c1Cl)N(Cc1ccco1)C1CCS(=O)(=O)C1 (centres undefined) | – | ? | – | – | – | –
SMILES | HepG2 viability | KB-V1 cytotox | HT1080-NT tox | HT1080 IDH1KD tx | TGFb inhibitor | KB-3-1 cytotox
CNC(=S)N/N=C(\C)c1ccc(Cl)c(Cl)c1 | – | ? | – | – | – | –
Cn1c(CCNC(=O)c2ccccc2)nc2cc(NC(=O)c3ccco3)ccc21 | – | 16.4µM | – | – | – | ?
COc1ccc(OC)c(CNS(=O)(=O)c2ccc3[nH]c4c(c3c2)CCCCC4)c1 | – | 21µM | · | · | ? | ?
NC(=S)NN=C1c2cc(S(=O)(=O)N3CCOCC3)ccc2-c2ccc(S(=O)(=O)N3CCOCC3)cc21 | – | – | – | – | – | –
O=C(Nc1ccc(Cl)cn1)c1ccccc1[N+](=O)[O-] | – | ? | ? | 18.4µM | – | ?
O=[N+]([O-])c1ccc(N=Nc2ccc(O)cc2O)cc1 | – | – | 18µM | 5.8µM | ? | ?
COc1cc(/C=C/C(=O)c2ccc(O)cc2)ccc1OCC#N | – | 18.4µM | – | – | ? | 6.51µM
COc1ccc(C(=O)c2ccc(Br)cc2)c(OC)c1OC | – | – | – | – | – | –
Cc1cc(N/N=C/c2ccccc2O)c2ccccc2n1 | – | ? | – | – | ? | 13µM
Cc1ccc(CNC(=O)CN(c2ccc(Cl)cc2Cl)S(=O)(=O)c2ccccc2)cc1 | – | – | · | · | ? | –
COc1ccc(-c2cc(C(F)(F)F)n3nc(C(=O)NCC45CC6CC(CC(C6)C4)C5)cc3n2)cc1 | – | – | · | · | – | ?
O=C1/C(=C/c2cccs2)COc2ccccc21 | – | – | – | – | ? | –
C=CCOc1nc2c(c(=O)n(C)c(=O)n2C)n1Cc1ccccc1 | – | 8.2µM | – | – | – | ?
COc1cccc(OCCN2CCN(c3ncnc4c3cnn4-c3ccccc3)CC2)c1 | – | 5.2µM | ? | ? | – | –
CC1CC(C)CN(C(=O)/C=C/c2ccc([N+](=O)[O-])s2)C1 (centres undefined) | – | ? | ? | ? | – | –
N#C/C(=C(/O)c1ccccc1F)c1nc2cc(C(F)(F)F)ccc2s1 | – | – | – | – | ? | –
c1ccc2c(c1)nnn2Cc1nnc2sc(-c3ccncc3)nn12 | – | – | – | – | – | –
CCOC(=O)C1=C(C)NC(=O)NC1c1ccc(OC)c(Cl)c1 (centres undefined) | – | 21µM | – | ? | – | –
O=C(CSc1ccc(F)cc1)NC(=O)c1ccccc1 | – | – | – | – | – | –
Cc1ccc(Cl)cc1NC(=O)CN1C(=O)C(C)(C)c2cc(S(=O)(=O)N3CCCCC3)ccc21 | – | ? | · | · | – | ?
CCN1CCN(Cc2c(O)ccc3oc(C)c(C(=O)Nc4ccc(OC)c(Cl)c4)c23)CC1 | – | – | · | · | – | –
O=C(NC(=S)NCCN1CCOCC1)c1cccc(Cl)c1 | – | ? | 25µM | ? | – | –
CN1c2ccccc2C(C)(C)C12CC(c1ccc(S(=O)(=O)N3CCCCC3)cc1)=NO2 (centres undefined) | – | ? | – | – | – | –
